EPAC1 ag val: validation of human EPAC1 agonists; hit rate 1% among 16,000; Potency, µM, most hits filed as activators; EPAC1 Rap1b BODIPY-GDP exchange, fluorescence; note: nearly all actives have a fitted effect of over 70% in size
Target sequence (O95398 whole entry, looked up): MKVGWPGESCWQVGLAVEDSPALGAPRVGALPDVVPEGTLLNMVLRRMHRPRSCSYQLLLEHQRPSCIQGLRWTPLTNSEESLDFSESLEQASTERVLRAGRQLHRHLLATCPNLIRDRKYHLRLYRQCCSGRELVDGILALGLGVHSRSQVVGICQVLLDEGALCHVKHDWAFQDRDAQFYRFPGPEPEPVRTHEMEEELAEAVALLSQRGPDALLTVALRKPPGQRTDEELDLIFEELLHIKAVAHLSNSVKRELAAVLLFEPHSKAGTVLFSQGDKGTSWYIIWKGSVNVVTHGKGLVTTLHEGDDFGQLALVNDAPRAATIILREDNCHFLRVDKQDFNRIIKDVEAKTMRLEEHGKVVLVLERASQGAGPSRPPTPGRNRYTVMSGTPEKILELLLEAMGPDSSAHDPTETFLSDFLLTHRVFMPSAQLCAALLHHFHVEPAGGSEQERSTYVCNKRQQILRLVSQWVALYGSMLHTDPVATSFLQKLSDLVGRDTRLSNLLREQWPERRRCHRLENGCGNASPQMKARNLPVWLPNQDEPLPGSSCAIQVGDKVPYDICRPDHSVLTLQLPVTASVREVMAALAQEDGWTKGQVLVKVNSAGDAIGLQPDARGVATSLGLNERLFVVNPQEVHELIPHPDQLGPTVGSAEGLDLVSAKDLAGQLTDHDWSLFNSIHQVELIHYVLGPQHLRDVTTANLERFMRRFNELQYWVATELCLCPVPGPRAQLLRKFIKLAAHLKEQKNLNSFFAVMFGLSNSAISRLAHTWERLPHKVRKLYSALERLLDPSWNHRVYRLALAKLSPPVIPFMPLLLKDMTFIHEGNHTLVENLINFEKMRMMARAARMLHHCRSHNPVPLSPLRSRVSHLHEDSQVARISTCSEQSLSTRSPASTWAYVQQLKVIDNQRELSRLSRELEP
EPAC2 antag: human EPAC2 antagonism, validation; Q8WZA2; EPAC2 Rap1B BODIPY-GDP exchange, fluorescence; Potency, µM (top dose mostly 112 µM), hits mostly inhibitors; hit rate 1.7% among 16,000; AID 1645886; note: nearly all actives have a fitted effect of over 40% in size
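Normalized against a 6.5 mM cAMP agonist control, compounds were tested on 100 nM EPAC2 exchanging Rap1B-bound BODIPY-GDP (250 nM) for 50 uM GDP. Fluorescence drop (ex 480, em 540 nm) was tracked at room temperature over 30 min at 5-min intervals.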
Of the large screens only hits and unclear results are named; the others gave an inactive call; ! = a repeat was not active. Hits are enriched below; roughly 3.1% of the tested compounds scored in any of these assays. Calls come from the whole dose curve; as a rule, active = well fitted curve in the direction sought with a large enough effect; inconclusive = small, poorly fitted or top-dose-only effect, or another doubt; inactive = no such curve, though single readings can be large; an effect the other way counts as inactive or inconclusive.

COC(=O)Nc1nc2ccc(C(=O)c3ccccc3)cc2[nH]1	none
O=C1/C(=C\c2cccs2)CCC/C1=C\c1cccs1	none
O=C(O)CN(CC(=O)O)CC1=CC2C(=CC1=O)Oc1cc(O)c(CN(CC(=O)O)CC(=O)O)cc1C21OC(=O)c2ccccc21 (stereo unspecified)	EPAC1 ag val inconclusive
CC(C)c1c(C(=O)N(C)Cc2cccc3ncccc23)cnn1-c1nccc(-c2ccccc2F)n1	none
O=S1(=O)CCOC[C@H](CC2CCCCC2)N1Cc1ccccc1F	EPAC2 antag inconclusive
CC(O)[C@H]1CC[C@H]2[C@@H]3CC[C@@H]4C[C@@H](O)CC[C@]4(C)[C@H]3CC[C@]12C (stereo partly specified)	none
CC(C)(CO)Cc1cc(C(C)(C)C)c(O)c(C(C)(C)C)c1	EPAC2 antag 56µM!
CN(C)c1ncc2nc(CCc3ccccc3)c(=O)n(-c3ccccc3)c2n1	EPAC1 ag val 112µM
C[C@@H]1CCC(=O)N(CC[C@H](Oc2ccccc2)c2ccccc2)CC1	EPAC2 antag 79.4µM
Cc1cnc(SCc2ccccn2)nc1C1CCCN(C(=O)c2scc3c2CCCC3)C1 (stereo unspecified)	EPAC2 antag inconclusive
OC1(c2cccnc2)CCN(Cc2ccc3c(c2)CN(Cc2cccc(C(F)(F)F)c2)CCO3)CC1	none
C[n+]1c2cc(N)ccc2cc2ccc(N)cc21 (tested in a mixture with another compound)	EPAC1 ag val 25µM
COc1cccc(Cn2c(=O)c(-c3ccccc3)nc3cnc(N4CCN(C)CC4)nc32)c1	none
CCOC(=O)C1=C(C)NC(=S)NC1c1cccc(O)c1 (stereo unspecified)	none
Cc1oc(-c2cccc(NC(=O)c3ccccn3)c2)nc1CNC(=O)C#Cc1ccccc1	none
COc1cccc(Nc2ncc3nc(-c4cn(C)c5ccccc45)c(=O)n(C[C@H]4CCCO4)c3n2)c1	EPAC1 ag val 112µM
COC(=O)c1c(OCc2ccccn2)cc(=O)n2c1CCN(Cc1ccc3c(c1)CCCN3C)CC2	EPAC2 antag inconclusive
COC(=O)C1=C(C)NC(C)=C(C(=O)O[C@H]2CCN(Cc3ccccc3)C2)[C@H]1c1cccc([N+](=O)[O-])c1	EPAC1 ag val inconclusive
Cc1ccc(C(=O)Nc2cccc(-c3nc(CNC(=O)c4ccc5ccccc5n4)c(C)o3)c2)s1	none
O=C(CO)[C@@H](O)[C@H](O)[C@H](O)CO	none
CC(=O)OCC(=O)[C@@]1(O)[C@H](C)C[C@H]2[C@@H]3C[C@H](F)C4=CC(=O)C=C[C@]4(C)[C@H]3[C@@H](O)C[C@@]21C	none
O=C(CCN1CCN(CCO)CC1)N1c2ccccc2Sc2ccc(C(F)(F)F)cc21	none
COc1ccc(-c2nc3cc(C)ccc3cc2CN(C(=O)c2cccs2)C2CC2)cc1OC	EPAC2 antag inconclusive
Cc1onc(-c2ccc3c(c2)OCO3)c1-c1ccc2[nH]ccc2c1	EPAC1 ag val 100µM, EPAC2 antag inconclusive
Nc1ccc2cc3ccc(N)cc3nc2c1	EPAC1 ag val 100µM
COc1ccc(-c2nc3cc(C)ccc3cc2CN(C(=O)c2ccc(C)s2)C2CC2)cc1OC	EPAC2 antag inconclusive
Cc1noc(C)c1-c1nccc(N(C)Cc2ccco2)n1	none
CN1CCN(CCCN2c3ccccc3Sc3ccc(C(F)(F)F)cc32)CC1	EPAC2 antag 56µM!
COc1cccc(Nc2ncc3nc(-c4ccc(F)cc4)c(=O)n(C)c3n2)c1	none
C[C@@H](/C=C\c1cccc(Oc2ccc(F)cc2)c1)N(O)C(N)=O	EPAC2 antag 25µM
O=C(Nc1cc(C(=O)NC2CCOCC2)c2c(c1)ncn2C1CCCC1)c1ccccc1	EPAC2 antag inconclusive
Cc1ccc2ccccc2n1	none
O=C(Nc1ccc(/C=C/c2ccc(NC(=O)c3cc(S(=O)(=O)O)c4cccnc4c3O)cc2S(=O)(=O)O)c(S(=O)(=O)O)c1)c1cc(S(=O)(=O)O)c2cccnc2c1O	EPAC1 ag val inconclusive, EPAC2 antag 22µM
CCCCCCC[n+]1ccc(/C=C/c2c(C)[nH]c3ccccc23)cc1	EPAC1 ag val 100µM
CO[C@@H]1[C@@H](O[C@@H]2O[C@H](C)[C@@H](O[C@H]3C[C@@](C)(O)[C@@H](O)[C@H](C)O3)[C@H](N(C)C)[C@H]2O)[C@@H](CC=O)C[C@@H](C)[C@@H](O[C@@H]2CC[C@H](N(C)C)[C@@H](C)O2)/C=C/C=C/C[C@@H](C)OC(=O)C[C@H]1OC(C)=O	none
